The source of these data is ChEMBL document CHEMBL1157539, “Thousands of chemical starting points for antimalarial lead identification” (Nature, 2010).

Structures are written as SMILES.

The assay deals with HepG2. The assay can be described thus: GSK_TCMDC: Percent inhibition of human HepG2 cell line. Test compounds present at 10uM. It counts as functional.
As to `Nc1nc(N)c2nc(C3CC=CCC3)c(N)nc2n1` (stereo not given), the Inhibition – broadly, the percentage by which the read-out fell short of the control – came to 67%. The result for `C=CCOC(=O)N1CCC(CNCc2ccc(-c3ccc(-c4nc5ccccc5[nH]4)s3)cc2)C1.O=C(O)C(F)(F)F` (stereo not given) reads 29%; that for `COc1ccccc1C(=O)C1CCCN(C(=O)c2ccccc2C(F)(F)F)C1` (stereo not given), 0%.

Molecule `CCc1c(CCNCCCCCCNC(C)Cc2ccc3c(c2CC)OCO3)ccc(OC)c1OC.Cl` (stereo not given) came in with an Inhibition of 100%. The result for `O=C(NCCN1CCCCC1)c1ccc(CNC(=O)c2ccc(O)c(-c3cccc(C(F)(F)F)c3)c2)cc1` reads 3%; that for `CN(C(=O)Nc1ccc(C(F)(F)F)cc1)C1CCN(CCCCCNC(=O)/C=C/c2ccc(Cl)c(Cl)c2)CC1`, 57%.

Regarding `Cc1ccc2[nH]c(-c3cc(-c4cccc(C#N)c4)cnc3N)nc2c1.O=C(O)C(F)(F)F`, the Inhibition is 40%. The figure for `Cl.Cn1c(=N)n(CC(=O)N2CCc3ccc(Cl)cc3C2Cc2ccc(Cl)c(Cl)c2)c2ccccc21` (stereo not given) is 99%; for `Cc1ccccc1N1CCN(c2ccc(C(=O)Nc3ccccc3)cn2)CC1.O=C(O)C(F)(F)F` it is 44%; for `CCN(CC)CCN(Cc1ccc(-c2ccc(C(F)(F)F)cc2)cc1)C(=O)Cn1c(SCc2ccc(F)cc2)nc(=O)c2ccccc21.O=C(O)C(O)C(O)C(=O)O` it is 47%.

The molecule `COc1ccc(C(=O)N2CCC3(CC2)C(=O)N(CC(=O)NCC2CCCCC2)CN3c2ccccc2)cc1` displayed an Inhibition of 18%. The figure for `COc1cc2nc(N3CCN(c4nc(N)c5cc(OC)c(OC)cc5n4)CC3)nc(N)c2cc1OC` is 13%; for `Br.c1ccc(-c2ccc(-c3csc(Nc4ccncc4)n3)cc2)cc1` it is 30%; for `COc1ccc2nccc([C@@H](O)CN3CCC(NC(=O)c4nc(Cl)c(Cl)c(N)c4Cl)CC3)c2c1.CS(=O)(=O)O` it is 16%. The figure for `CN1CCN(c2ccc(Nc3c(C(N)=O)cnc4cc(-c5ccoc5)ccc34)cc2)CC1.Cl` is 14%; for `CCCc1cc(Cc2cnc(N)nc2N)cc(CCC)c1OCCCC(=O)OCC` it is 0%; for `CC(C)c1cccc(C(C)C)c1NC(=O)NNC(=O)c1ccc(CCN2CCC(c3nc(COCC(F)(F)F)c(-c4ccc(F)cc4)o3)CC2)cc1` it is 61%.

Regarding `COc1c(C2CCN(CCCCNC(=O)c3oc(-c4ccc(Cl)cc4)cc3CO)CC2)ccc2c1CCCC2`, the Inhibition is recorded as 80%. The figure for `FC(F)(F)c1ccc(CNCC2CCN(Cc3ccc4c(c3)OCO4)CC2)cc1.O=C(O)C(F)(F)F` is 27%. The result for `COc1c(C(=O)NC2CCN(Cc3ccccc3)C2)cnc2ccccc12.Cl` (stereo not given) reads 2%; that for `CC(=O)Nc1cccc(Nc2nccc(Nc3ccc(Oc4ccccc4)cc3)n2)c1.Cl`, 15%. The figure for `COc1ccc(-c2cccc(NC(=O)c3ccc(Cl)cc3)c2)cc1CN1CCCN(C)CC1.O=C(O)C(F)(F)F` is 29%. The molecule `COc1cc2ncnc(Nc3ccc(OCc4ccccc4Br)c(Cl)c3)c2cc1OC.Cl` registered an Inhibition of 25%. The result for `O=S(=O)(c1c(Cl)cc(Cl)cc1Cl)N1CCCCC(c2ccc(Cl)cc2)=N1` reads 11%. The figure for `CCc1cn2c3c(cc(C(=O)N[C@@H](Cc4ccccc4)[C@H](O)CNC4CCOCC4)cc13)N(C(C)C)S(=O)(=O)CC2.O=CO` is 0%.

In turn, `Cc1cccc2nc(-c3ccc(-c4ccc(CN5CCC(C(N)=O)CC5)cc4)s3)[nH]c12.O=C(O)C(F)(F)F` yielded an Inhibition of 4%. The result for `CC(C)NCC(O)COc1ccc(Cc2ccc(OCC(O)CNC(C)C)cc2)cc1.Cl` (stereo not given) reads 0%; that for `O=C(NC1CCN(Cc2ccccc2)CC1)c1ccc2c(=O)n(Cc3ccc(Cl)cc3)c(=S)[nH]c2c1`, 16%; that for `CO/C(=C\C=C\c1cc2cc(Cl)c(Cl)cc2[nH]1)C(=O)NCCCN1CCN(c2ccncc2)CC1`, 12%. The result for `COc1ccc2nccc([C@@H](O)CN3CCC(NC(=O)C(c4ccsc4)N4CCN(c5ccccc5OC)CC4)CC3)c2c1` (stereo not given in full) reads 11%; that for `COc1ccc2nc(C)cc(Nc3ccc(Oc4ccc(Cl)c5ccccc45)c(Cl)c3)c2c1`, 83%.

The molecule `O=C(Nc1cccc(N2CCC(NCCCc3ccncc3)CC2)c1)c1cccc(C(F)(F)F)c1` came in with an Inhibition of 11%. Molecule `CCN(CC)c1ccc(C(=O)Cn2ccc(=N)cc2)cc1` registered an Inhibition of 92%.

In the case of `CC(C)CCN1CCC(Oc2ccc(NC(=O)c3ccc(F)cc3)cc2Cl)CC1.O=C(O)C(F)(F)F`, the Inhibition was found to be 33%. The figure for `Cc1[nH]c(C)c(-c2ccc(OCc3ccc(OC(F)(F)F)cc3)nc2)c(=O)c1Cl` is 3%; for `CCCN(CCC)CCCN(CCCN(CCC)CCC)c1cc(C)nc(Nc2ccc(Cl)cc2)n1.Cl` it is 34%; for `COc1c(I)cc(Cc2cnc(N)nc2N)cc1I` it is 5%. The result for `Cc1ccccc1CCNC(=O)c1ccc(N2CCN(c3ccncc3)CC2)nc1.O=C(O)C(F)(F)F` reads 10%. The result for `CC12CCC(CN(CC(O)Cn3c4ccccc4c4cc(I)ccc43)C1)C2(C)C.Cl` (stereo not given) reads 0%. `CCCCc1ccc(C(=O)Nc2ccc3nc(N4CCN(C)CC4)cc(C)c3c2)cc1` had an Inhibition of 44%.
